Most compounds without a hit are left out; they make up all but 1.8% or so of the library.
GSIS activator = primary screen for activators of insulin secretion dependent on glucose, INS-1E cells, GLuc reporter luminescence; activation, % at 16.6 µM; 370,000 tested, 0.61% active; AID 743287; INS-1E GLuc reporter insulin secretion, 2-3 h;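 active means lowest replicate activation of at least 40%, so every replicate reaches that level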
ARNT TACC3 PPI = ARNT/TACC3 interaction disruption | Q9Y6A5 | AlphaScreen His-ARNT PAS-B/GST-TACC3 binding, luminescence; TACC3 fragment carries E629A point mutation | inhibition, % at 9.99 µM | 390,000 tested, 0.66% active | AID 623870;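 active means mean inhibition of replicates at least 50% and at least half of replicates each reaching 50%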
ABCB6 inh 2 = blocks the human ABCB6 transporter; AID 602162; fluorescence ratio to DMSO, % at 10 µM; K562-ABCB6 porphyrin accumulation, flow cytometry, 1 h; stronger effect = lower value; 360,000 tested, 0.19% active; Q9NP58;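 active means fluorescence ratio to DMSO below 75%, the collection mean minus 3 SD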;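 further: signal is porphyrin accumulated inside mitochondria; lower ratio means ABCB6 inhibition with less porphyrin fluorescence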
Target sequence (Q9NP58 whole entry, looked up): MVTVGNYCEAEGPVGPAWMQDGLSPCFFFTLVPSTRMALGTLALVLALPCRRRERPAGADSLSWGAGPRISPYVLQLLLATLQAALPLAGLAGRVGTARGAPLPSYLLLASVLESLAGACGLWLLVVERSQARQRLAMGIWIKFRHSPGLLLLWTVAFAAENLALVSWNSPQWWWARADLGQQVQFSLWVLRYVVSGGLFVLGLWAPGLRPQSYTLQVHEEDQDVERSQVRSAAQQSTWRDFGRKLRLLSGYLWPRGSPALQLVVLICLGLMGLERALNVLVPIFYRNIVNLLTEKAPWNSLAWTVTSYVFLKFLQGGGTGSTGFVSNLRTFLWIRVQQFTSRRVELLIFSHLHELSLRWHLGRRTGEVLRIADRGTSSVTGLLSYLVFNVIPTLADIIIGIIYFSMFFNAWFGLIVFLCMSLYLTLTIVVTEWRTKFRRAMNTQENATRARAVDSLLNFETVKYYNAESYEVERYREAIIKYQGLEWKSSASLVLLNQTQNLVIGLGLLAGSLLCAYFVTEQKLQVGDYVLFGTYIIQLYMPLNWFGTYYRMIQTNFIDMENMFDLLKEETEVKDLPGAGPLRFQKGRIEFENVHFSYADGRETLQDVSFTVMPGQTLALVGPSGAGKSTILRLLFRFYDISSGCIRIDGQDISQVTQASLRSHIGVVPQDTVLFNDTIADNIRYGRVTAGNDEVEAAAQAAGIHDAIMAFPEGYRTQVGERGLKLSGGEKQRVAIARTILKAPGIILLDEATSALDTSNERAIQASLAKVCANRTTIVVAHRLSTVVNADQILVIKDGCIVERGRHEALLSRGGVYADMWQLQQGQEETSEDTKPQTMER
NRP1-CendR mod = NRP-1/CendR interaction modulation; FAM-RPARPAR peptide binding to NRP-1, fluorescence polarization; O14786; 360,000 tested, 0.85% active; inhibition, % at 25 µM; AID 602438;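 active means inhibition or corrected inhibition above about 18%, plus a signal ratio from 0.5 to 1.5, limit read from the data, passing the limit was not always enough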
iPSC survival up = increases survival of single human iPS cells. hiPSC single-cell survival, ATPlite luminescence; 100% = ROCK inhibitor wells, 0% = DMSO. survival enhancement, % at 20 µM. 360,000 tested, 0.044% active. AID 602274; in the data active means survival enhancement above about 18%;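 further: cells exposed to compounds for 16 hours before the ATP read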
Each line names hits and unclear results; the compound was inactive in the other large screens; ! = a repeat was not active.

CC1CCN(S(=O)(=O)c2ccc(NC(=O)c3ccncc3)cc2)CC1	none
COc1cccc(CN2C[C@@H]3N[C@H](C2)C3c2ccc(-c3ccccc3OC)cc2)c1 (some centres undefined)	GSIS activator 82! (no result: ARNT TACC3 PPI, ABCB6 inh 2, NRP1-CendR mod, iPSC survival up)
C=CCn1c(SCCOc2ccccc2)nnc1C(C)NC(=O)c1ccccc1 (centres undefined)	none (no result: GSIS activator)
CC1CCN(C(=O)N[C@@H](Cc2ccccc2)C(=O)O)CC1	NRP1-CendR mod 19.6 (no result: GSIS activator)
CCC(C)Nc1nc(N)c([N+](=O)[O-])c(Nc2cc(OC)ccc2OC)n1 (centres undefined)	NRP1-CendR mod 52
Cc1ccc(NC(=S)Nc2cccc3ccccc23)cc1	NRP1-CendR mod 28 (no result: GSIS activator)
CS(=O)(=O)c1ccc(Cl)c(NC(=O)COC(=O)c2ccc(S(=O)(=O)N3CCCC3)cc2)c1	NRP1-CendR mod 22
CCCCOc1ccc(-c2nnn(CC(=O)c3c[nH]c4ccccc34)n2)cc1	GSIS activator 94
Cc1ccc(S(=O)(=O)N(CCC(=O)Nc2ccc(OC(F)(F)F)cc2)c2ccccc2)cc1	NRP1-CendR mod 40
CC1(C(=O)N2CCCCC2)CCN1C(=O)C1(c2ccccc2)CC1 (centres undefined)	GSIS activator 40.1 (no result: ARNT TACC3 PPI)
CNC[C@@H]1OCCCC[C@@H](C)Oc2ccc(NC(=O)Nc3ccc(C(F)(F)F)cc3)cc2C(=O)N([C@H](C)CO)C[C@@H]1C	none (no result: ARNT TACC3 PPI, ABCB6 inh 2, NRP1-CendR mod, iPSC survival up)
CCc1c(C)nc(Nc2nc(C)c3cc(OC)ccc3n2)[nH]c1=O	none (no result: GSIS activator)
COc1ccc(CC(=O)OCC(=O)NC2CC2)cc1	NRP1-CendR mod 24
CCCNC(=O)[C@H]1[C@H](CO)[C@H]2Cn3c(ccc(-c4ccccc4)c3=O)[C@@H]1N2C(=O)CC	none (no result: ARNT TACC3 PPI, ABCB6 inh 2, NRP1-CendR mod, iPSC survival up)
COc1cc(NC(=O)C/C(C)=N/NC(=O)c2ccccn2)c(OC)cc1Cl	NRP1-CendR mod 23
S=c1[nH]nc(-c2ccccn2)n1/N=C/c1ccc(Br)s1	ARNT TACC3 PPI 99.3
COCC(=O)Nc1ccc2c(c1)C(=O)N(C)C[C@H](OC)[C@@H](C)CN(C(=O)Cc1ccccn1)[C@@H](C)CO2	none (no result: ABCB6 inh 2, NRP1-CendR mod, iPSC survival up)
O=C(O)c1cc([N+](=O)[O-])ccc1Nc1ccccc1	none
C[C@@H]1CN([C@H](C)CO)C(=O)c2c(c3ccccc3n2C)-c2ccccc2CO[C@@H]1CN(C)C(=O)Nc1cccc(Cl)c1Cl	none (no result: ARNT TACC3 PPI, ABCB6 inh 2, NRP1-CendR mod, iPSC survival up)
N/C(=N\OS(=O)(=O)c1ccc(Br)cc1)c1ccncc1	ABCB6 inh 2 63 (no result: GSIS activator)
C/C(CC(=O)Nc1ccc(N(C)C)cc1)=N\NC(=O)c1ccccn1	ARNT TACC3 PPI 52 (no result: GSIS activator)
O=C1CSC(=S)N1N=Cc1ccc(Cl)cc1Cl	none (no result: GSIS activator)
CC1CN(C(=O)c2ccccc2NS(=O)(=O)c2ccc(Cl)cc2)CC(C)O1 (centres undefined)	NRP1-CendR mod 19
CCOC(=O)c1cnc(-c2ccccc2)nc1Oc1ccccc1	none (no result: GSIS activator)
CO[C@@H]1CN(C)C(=O)c2cc(NS(=O)(=O)CC(F)(F)F)ccc2OC[C@@H](C)N(C(=O)NC(C)C)C[C@@H]1C	none (no result: ABCB6 inh 2, NRP1-CendR mod, iPSC survival up)
O=[N+]([O-])c1cc(-c2csc(NCCc3nc4cc(Cl)c(Cl)cc4n3CCCO)n2)ccc1Cl	NRP1-CendR mod 31
CCOc1cc(N2CCOCC2)c(OCC)cc1NC(=O)COC(=O)c1cc2ccccc2cc1O	GSIS activator 141
O=C(c1cccc(F)c1)N1CC(=O)N2[C@H](C1)[C@H](c1ccc(-c3ccccc3F)cc1)[C@@H]2CO	none (no result: ARNT TACC3 PPI, ABCB6 inh 2, NRP1-CendR mod, iPSC survival up)
Cc1noc(C)c1S(=O)(=O)Nc1ccc2c(c1)CC(=O)N([C@H](C)CO)C[C@H](C)[C@@H](CN(C)S(=O)(=O)c1ccccc1)O2	none (no result: ABCB6 inh 2, NRP1-CendR mod, iPSC survival up)
N#Cc1sc2nc(N3CCCCC3)c3c(c2c1N)CCCC3	GSIS activator 141 (no result: ABCB6 inh 2)
COc1cc(CN2CCC(n3nccc3NC(=O)C3CCOC3)CC2)ccc1F (centres undefined)	GSIS activator 45
COc1ccc(CN(C)C(=O)CNC(=O)c2sc3ccccc3c2Cl)c(OC)c1	none (no result: ARNT TACC3 PPI)
CC(C)(C)OC(=O)NCCC(=O)N/N=C/c1cccc2cccnc12	ARNT TACC3 PPI 69
COc1ccc(/C=N/NC(=O)c2ccncc2)cc1[N+](=O)[O-]	none
c1cncc(CSc2ccc(-c3cccnc3)nn2)c1	none
CO[C@@H]1CN(C)C(=O)c2cc(NC(=O)Nc3cccc(Cl)c3)ccc2OC[C@H](C)N(C(=O)Nc2c(C)noc2C)C[C@H]1C	none (no result: ARNT TACC3 PPI, ABCB6 inh 2, NRP1-CendR mod, iPSC survival up)
COc1cc(C(=O)NC(C)Cc2ccccn2)ccc1OC1CCN(C(C)=O)CC1 (centres undefined)	NRP1-CendR mod 20
CCOC(=O)c1c(N)nn(C(=O)C(C)C)c1-c1ccccc1	NRP1-CendR mod 22 (no result: GSIS activator, ARNT TACC3 PPI)
CCOC(=O)c1ccc(NC(=O)Nc2ccc(F)cc2)cc1	none (no result: GSIS activator, ARNT TACC3 PPI)
COc1ccc(C(=O)NCC(C)NC(=O)c2ccc(OC)cc2)cc1 (centres undefined)	none
Cc1noc(C)c1NC(=O)Nc1cccc2c1O[C@H](CN(C)Cc1ccc(C(=O)O)cc1)[C@H](C)CN([C@@H](C)CO)C2=O	none (no result: ABCB6 inh 2, NRP1-CendR mod, iPSC survival up)
CC(=O)c1sc(N2CCOCC2)nc1-c1ccccc1	NRP1-CendR mod 30
COc1ccc(OCC(=O)NCCCn2ccnc2)cc1	none
Cc1ccc(SC(C)C(=O)NC(N)=O)c(C)c1 (centres undefined)	GSIS activator 41.1
CCC(=O)N1C[C@@H](C)[C@H](OC)CN(C)C(=O)c2cc(NC(=O)CC(F)(F)F)ccc2OC[C@@H]1C	none (no result: ARNT TACC3 PPI, ABCB6 inh 2, NRP1-CendR mod, iPSC survival up)
Cc1ccc(NC(=S)c2ccc3ccccc3n2)c(C)c1	GSIS activator 57.4
COc1ccc(/C=N/OCC(=O)N=Nc2c(O)[nH]c3ccc(Br)cc23)cc1	none
CC(C)NC(=O)Nc1ccc2c(c1)C(=O)N([C@H](C)CO)C[C@@H](C)[C@@H](CN(C)Cc1ccc(-c3ccccc3)cc1)O2	none (no result: ARNT TACC3 PPI, ABCB6 inh 2, NRP1-CendR mod, iPSC survival up)
COc1ccc(S(=O)(=O)Nc2ccccc2C(=O)NC2CC2)cc1NC(C)=O	NRP1-CendR mod 28
O=C(COc1ccc(F)cc1)N/N=C/c1cccc2cccnc12	ARNT TACC3 PPI 95
O=C(O)c1ccccc1C(=O)NCC(O)COc1ccc(Cl)cc1 (centres undefined)	none
O=C1CSC(=S)N1N=Cc1ccccc1O	ARNT TACC3 PPI 65.2
S=c1[nH]nc(C2CCCCC2)n1/N=C/c1ccncc1	none (no result: ARNT TACC3 PPI)
CCCc1cn(CC[C@H]2CC[C@@H](NC(=O)C3CCC3)[C@H](CO)O2)nn1	none (no result: ABCB6 inh 2, NRP1-CendR mod, iPSC survival up)
CCOc1ccc(CCNC(=O)COC(=O)/C=C/c2ccc(OC)c(OC)c2)cc1OCC	none
Cc1ccccc1NC(=S)c1nc2ccccc2[nH]1	ARNT TACC3 PPI 49 (no result: GSIS activator)
COc1cccc(C#Cc2ccc([C@@H]3[C@@H](CO)N4C(=O)CN(S(=O)(=O)c5ccccc5C)C[C@@H]34)cc2)c1	none (no result: ARNT TACC3 PPI, ABCB6 inh 2, NRP1-CendR mod, iPSC survival up)
O=C(C[C@H]1C=C[C@@H](NC(=O)C2CCC2)[C@H](CO)O1)NC1CCC1	none (no result: ABCB6 inh 2, NRP1-CendR mod, iPSC survival up)
COCc1cc(C)nc(OCC(=O)N/N=C/c2ccccc2O)c1C#N	ARNT TACC3 PPI 81
CCN(CC)CCC(c1ccc(OC)cc1)c1c(O)cc(OC)cc1OC (centres undefined)	none
O=C(N/N=C/c1ccncc1)c1cc(-c2ccc(Br)s2)[nH]n1	GSIS activator 43

Screening results (PubChem)
